# Results: PubChem BioAssay (EPA / NIEHS)
# Where “and” joins values, the source holds several entries; their conditions need not be identical. Equal entries are not always repeated. Inconclusive results are not listed. More than one record can exist for a structure, and the calls need not agree. Calls of active or inactive are those of the source. The calls were made as follows, unless noted: active = hit-call score of the fitted dose curve at least 0.9, where 1 is the maximum; inconclusive = response in the unintended direction; inactive = score below 0.9.
# Tests used:
# [1] = molecular target: Estrogen receptor (Homo sapiens) (UniProt P03372); assay: OT_ERa_GFPERaERE_0480: Odyssey Thera (OT) 8-hour HeLa Transcription Induction Assay for Estrogen Receptor (AID 2283381; active = hit-call score of the fitted dose curve at least 0.9, where 1 is the maximum; inactive = score below 0.9)
# Sequence of Estrogen receptor (Homo sapiens) (P03372 whole entry, looked up): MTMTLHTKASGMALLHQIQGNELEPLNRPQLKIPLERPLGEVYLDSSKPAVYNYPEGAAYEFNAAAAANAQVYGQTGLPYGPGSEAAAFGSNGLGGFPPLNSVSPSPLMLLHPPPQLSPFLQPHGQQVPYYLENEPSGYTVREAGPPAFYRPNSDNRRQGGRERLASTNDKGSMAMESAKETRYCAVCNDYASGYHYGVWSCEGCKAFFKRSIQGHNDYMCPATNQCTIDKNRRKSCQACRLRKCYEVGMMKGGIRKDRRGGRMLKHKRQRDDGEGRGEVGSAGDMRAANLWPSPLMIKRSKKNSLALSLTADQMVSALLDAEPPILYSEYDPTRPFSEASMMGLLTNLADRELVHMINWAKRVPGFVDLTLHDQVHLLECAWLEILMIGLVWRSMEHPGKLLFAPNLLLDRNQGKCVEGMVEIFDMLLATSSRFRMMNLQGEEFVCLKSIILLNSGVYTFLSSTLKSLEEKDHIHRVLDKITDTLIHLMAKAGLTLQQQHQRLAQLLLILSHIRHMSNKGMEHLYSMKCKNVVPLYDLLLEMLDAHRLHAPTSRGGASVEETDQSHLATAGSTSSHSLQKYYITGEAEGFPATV
# How it was run: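 HeLa cells dosed with compound and imaged by fluorescence microscopy at 8 h; GFP induction from an ERE reporter quantified by high-content image analysis and fitted as gain of signal against DMSO baseline.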
# [2] = molecular target: Retinoic acid receptor RXR-alpha (Homo sapiens) (UniProt P19793); assay: OT_NURR1_NURR1RXRa_0480: Odyssey Thera (OT) 8-hour HEK293T Protein Complementation Assay for Nurr1/retinoid X receptor (RXR) (AID 2283385)
# Sequence of Retinoic acid receptor RXR-alpha (Homo sapiens) (P19793 whole entry, looked up, the tested form may be a part): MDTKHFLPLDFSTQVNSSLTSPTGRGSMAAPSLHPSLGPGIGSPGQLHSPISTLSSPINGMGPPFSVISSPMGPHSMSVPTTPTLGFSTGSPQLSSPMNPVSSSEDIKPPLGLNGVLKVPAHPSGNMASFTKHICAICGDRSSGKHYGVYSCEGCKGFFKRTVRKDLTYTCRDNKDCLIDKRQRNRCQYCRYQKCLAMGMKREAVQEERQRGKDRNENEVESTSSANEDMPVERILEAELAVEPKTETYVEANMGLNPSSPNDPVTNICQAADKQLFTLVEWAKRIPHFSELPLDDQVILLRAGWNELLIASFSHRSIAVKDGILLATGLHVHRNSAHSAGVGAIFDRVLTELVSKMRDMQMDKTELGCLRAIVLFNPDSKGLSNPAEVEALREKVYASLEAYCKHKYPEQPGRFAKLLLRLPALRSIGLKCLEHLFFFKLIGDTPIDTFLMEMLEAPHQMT
# How it was run: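 HEK293T cells expressing Nurr1 and RXRα fused to reporter fragments were dosed with compound for 8 hours. Complex formation was read as fluorescence intensity and analysed as gain of signal against DMSO as baseline.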
# [3] = molecular target: Peroxisome proliferator-activated receptor gamma (Homo sapiens) (UniProt P37231); assay: OT_PPARg_PPARgSRC1_0480: Odyssey Thera (OT) 8-hour Protein-Complementation Assay for Peroxisome Proliferator-activated Receptor Gamma / SRC-1 Co-activator (AID 2283387);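 also: nuclear to cytoplasmic split Venus YFP fluorescence ratio reporting PPARg SRC-1 interaction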
# Sequence of Peroxisome proliferator-activated receptor gamma (Homo sapiens) (P37231 whole entry, looked up, the tested form may be a part): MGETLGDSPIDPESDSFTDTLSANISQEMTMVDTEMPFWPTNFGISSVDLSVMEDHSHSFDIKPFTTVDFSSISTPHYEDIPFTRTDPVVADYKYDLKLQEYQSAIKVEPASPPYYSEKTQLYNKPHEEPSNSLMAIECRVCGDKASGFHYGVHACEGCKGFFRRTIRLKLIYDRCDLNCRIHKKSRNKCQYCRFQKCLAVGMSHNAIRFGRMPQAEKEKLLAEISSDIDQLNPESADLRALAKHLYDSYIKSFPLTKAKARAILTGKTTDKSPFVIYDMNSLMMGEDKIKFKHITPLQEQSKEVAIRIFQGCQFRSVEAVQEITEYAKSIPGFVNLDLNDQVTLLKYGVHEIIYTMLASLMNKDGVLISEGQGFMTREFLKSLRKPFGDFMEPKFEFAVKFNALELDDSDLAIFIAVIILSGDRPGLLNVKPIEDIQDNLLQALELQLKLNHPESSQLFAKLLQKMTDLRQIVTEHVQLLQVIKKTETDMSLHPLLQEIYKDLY
# How it was run: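 Read-out: 488 nm N/C fluorescence ratio from complemented Venus YFP fragments, ≥350 cells per image, gain-of-signal fitted against DMSO baseline. Fusions of PPARg/SRC-1 with IFP1/IFP2 expressed transiently in HEK293T; compounds applied 8 h.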
# [4] = molecular target: Peroxisome proliferator-activated receptor gamma (Homo sapiens) (UniProt P37231); assay: OT_PPARg_PPARgSRC1_1440: Odyssey Thera (OT) 24-hour Protein-Complementation Assay for Peroxisome Proliferator-activated Receptor Gamma/ SRC-1 Co-activator (AID 2283388);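 also: nuclear to cytoplasmic ratio of reconstituted Venus YFP fluorescence in fixed imaged cells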
# How it was run: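 Readout: nuclear-to-cytoplasmic 488 nm fluorescence ratio, ≥350 cells per image, 8 images per well, after 24 h compound exposure of HEK293T expressing PPARg/SRC-1 split-YFP fusions. Activity fitted in positive direction against DMSO.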
# [5] = ATG_XTT_Cytotoxicity: Cytotoxicity Assessment in the Attagene TRANS-FACTORIAL HepG2 Assay (AID 2283584);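 as to AC50: cells exposed to compound for 24 h before reading; active means loss of viability signal versus DMSO baseline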
# How it was run: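 XTT readout of cell number in transfected HepG2 cells, 24 h post-dosing; DMSO serves as negative control and baseline, with activity taken as loss of viability signal.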
# [6] = CEETOX_H295R_11DCORT: CeeTox H295R High-throughput Steroidogenesis Assay for 11-Deoxycortisol (11DCORT) (AID 2283432; active = hit-call score of the fitted dose curve at least 0.9, where 1 is the maximum; inactive = score below 0.9;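 as to AC50: 11-deoxycortisol secreted into the medium measured by LC-MS/MS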); conditions: actives raise or lower the signal
# How it was run: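 H295R cells; 10 uM forskolin prestim 48 h; compound in 0.1% DMSO 48 h; media extracted with MTBE; 11-deoxycortisol by LC-MS/MS, 7-point standard curve; gain/loss vs DMSO baseline; viability by MTT in same wells.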
# [7] = CEETOX_H295R_ANDR: CeeTox H295R High-throughput Steroidogenesis Assay for Androstenedione (ANDR) (AID 2283436; active = hit-call score of the fitted dose curve at least 0.9, where 1 is the maximum; inactive = score below 0.9); conditions: actives raise or lower the signal
# How it was run: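 H295R cells, following OECD 456 with minor changes, exposed to chemicals for 48 h. Androstenedione in the medium was quantified by HPLC-MS/MS after MTBE extraction. Fitting was bidirectional versus DMSO; chemicals were diluted until MTT viability was ≥70%.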
# [8] = CEETOX_H295R_CORTIC: CeeTox H295R High-throughput Steroidogenesis Assay for Corticosterone (CORTIC) (AID 2283437; active = hit-call score of the fitted dose curve at least 0.9, where 1 is the maximum; inactive = score below 0.9;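 also: corticosterone secreted into medium quantified by mass spectrometry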); conditions: actives raise or lower the signal
# How it was run: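 H295R adrenal cells prestimulated 48 hours with 10 uM forskolin, then exposed 48 hours to chemical in 0.1% DMSO. Corticosterone in medium measured by HPLC-MS/MS after MTBE extraction; MTT viability in the same wells; bidirectional fit versus DMSO.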
# [9] = CEETOX_H295R_CORTISOL: CeeTox H295R High-throughput Steroidogenesis Assay for Cortisol (AID 2283438; active = hit-call score of the fitted dose curve at least 0.9, where 1 is the maximum; inactive = score below 0.9;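 also: cortisol secreted into medium quantified by LC-MS/MS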); conditions: actives raise or lower the signal
# How it was run: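 H295R human adrenal cells were prestimulated 48 h with 10 uM forskolin, then exposed 48 h to test chemical (0.1% DMSO final). Medium cortisol was quantified by HPLC-MS/MS after MTBE extraction; bidirectional fitting relative to DMSO baseline.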
# [10] = CEETOX_H295R_DOC: CeeTox H295R High-throughput Steroidogenesis Assay for DOC (AID 2283439; active = hit-call score of the fitted dose curve at least 0.9, where 1 is the maximum; inactive = score below 0.9); conditions: actives raise or lower the signal
# How it was run: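 H295R adrenal cells prestimulated 48 h with 10 uM forskolin, then exposed 48 h to test chemical (0.1% DMSO final). Medium 11-deoxycorticosterone extracted with MTBE, quantified by HPLC-MS/MS; bidirectional fit versus DMSO baseline; MTT viability in same wells.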
# [11] = CEETOX_H295R_TESTO: CeeTox H295R High-throughput Steroidogenesis Assay for Testosterone (TESTO) (AID 2283457; active = hit-call score of the fitted dose curve at least 0.9, where 1 is the maximum; inactive = score below 0.9); conditions: actives raise or lower the signal
# How it was run: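 Readout: testosterone quantified by HPLC-MS/MS (C18, ESI positive) after MTBE liquid-liquid extraction of culture medium. Cells were H295R, 48 h chemical exposure per OECD 456 with modifications. Gain or loss of signal fitted relative to DMSO.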
# [12] = CEETOX_H295R_OHPREG: CeeTox H295R High-throughput Steroidogenesis Assay for OH-Pregnenolone (OHPREG) (AID 2283434; active = hit-call score of the fitted dose curve at least 0.9, where 1 is the maximum; inactive = score below 0.9); conditions: actives raise or lower the signal
# How it was run: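 H295R cells pre-stimulated 48 h with 10 uM forskolin, then exposed 48 h to chemical in 0.1% DMSO. 17alpha-hydroxypregnenolone in medium quantified by MTBE extraction and HPLC-MS/MS; bidirectional fit versus DMSO, viability checked by MTT.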
# [13] = CEETOX_H295R_OHPROG: CeeTox H295R High-throughput Steroidogenesis Assay for OH-Progesterone (OHPROG) (AID 2283435; active = hit-call score of the fitted dose curve at least 0.9, where 1 is the maximum; inactive = score below 0.9); conditions: actives raise or lower the signal
# How it was run: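 H295R human adrenal cells were prestimulated 48 h with 10 uM forskolin, then exposed 48 h to test chemical (0.1% DMSO final). 17alpha-hydroxyprogesterone in medium was measured by HPLC-MS/MS after MTBE extraction; bidirectional fitting vs DMSO.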
# [14] = CEETOX_H295R_PROG: CeeTox H295R High-throughput Steroidogenesis Assay for Progesterone (PROG) (AID 2283442; active = hit-call score of the fitted dose curve at least 0.9, where 1 is the maximum; inactive = score below 0.9); conditions: actives raise or lower the signal
# How it was run: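 Progesterone read-out: HPLC-MS/MS on MTBE extracts of conditioned medium after 48 h chemical exposure of forskolin-primed (10 uM, 48 h) H295R cells. Gain or loss of signal was fitted relative to DMSO baseline.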
# [15] = TOX21_p53_BLA_p2_viability: Viability Assessment in the Tox21 HCT-116 p53 Agonism Beta-lactamase Assay, Phase 2 (AID 2283591);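 also: compound exposure lasted 16 h at 37 °C; actives lower the ATP signal meaning cytotoxicity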
# How it was run: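 HCT116 p53-bla cells, 4000/well, dosed after 5 h plating (217-fold dilution of DMSO stocks) and incubated 16 h at 37C. Viability taken as cellular ATP by CellTiter-Glo luminescence after 30 min RT; signal loss marks cytotoxicity.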
structure (smiles),measurement,setting,value
O=C(c1ccccc1)C1CCC1,outcome,[1],inactive
same,outcome,[2],inactive
same,outcome,[3],inactive
same,outcome,[4],inactive
same,outcome,[5],inactive
C1=CCCC1,outcome,[6],inactive
same,outcome,[7],inactive
same,outcome,[8],inactive
same,outcome,[9],inactive
same,outcome,[10],inactive
same,outcome,[11],inactive
C#CC1(O)CC[C@H]2[C@@H]3CCC4=CCCC[C@@H]4[C@H]3CC[C@@]21C (stereo not given in full),AC50,[6],7.32 µM (active)
same,outcome,[12],inactive
same,AC50,[13],7.02 µM (active)
same,outcome,[8],inactive
same,AC50,[9],7.01 µM (active)
same,AC50,[10],2.03 µM (active)
same,outcome,[14],inactive
same,AC50,[15],57.2 µM (active)
same,outcome,[15],inactive
O=C1CCCCCN1SSN1CCCCCC1=O,outcome,[5],inactive
same,outcome,[15],inactive
N#[N+]c1ccc2c(S(=O)(=O)[O-])cccc2c1O,outcome,[5],inactive
same,outcome,[15],inactive
C=CC(C)(C)C,outcome,[5],inactive
same,outcome,[15],inactive
N=c1ccn2c(n1)O[C@H]1[C@H](O)[C@@H](CO)O[C@H]12,outcome,[5],inactive
same,outcome,[15],inactive
CCCCCCOc1cc(C)c(O)c(C)c1C,outcome,[5],inactive
same,outcome,[15],inactive
CC1=NC(C)OC1C (stereo not given),outcome,[5],inactive
same,outcome,[15],inactive
CC(C)(c1cc(Br)c(OCCO)c(Br)c1)c1cc(Br)c(OCCO)c(Br)c1,AC50,[5],23.3 µM (active)
same,AC50,[15],37.3 µM (active)
CC(C)c1ccc2c(c1)CC[C@H]1[C@](C)(CN)CCC[C@]21C,AC50,[5],9.98 µM (active)
same,AC50,[15],42.6 µM (active)
CN(C)CCCN(C)C,outcome,[5],inactive
same,outcome,[15],inactive
CCC(C)C=O (stereo not given),outcome,[5],inactive
same,outcome,[15],inactive
CCc1ccc2c(c1)C(=O)c1ccccc1C2=O,outcome,[5],inactive
same,outcome,[15],inactive
C/C=C\C/C=C/CCCCCCCCOC(C)=O,outcome,[5],inactive
same,outcome,[15],inactive
CCOC(=O)N1CCC(=C2c3ccc(Cl)cc3CCc3cccnc32)CC1,AC50,[5],47.5 µM (active)
same,AC50,[15],69.7 µM (active) and 36.8 µM (active)
N[C@H]1C(O)O[C@H](CO)[C@H](O)[C@@H]1O (stereo not given in full),outcome,[5],inactive
same,outcome,[15],inactive
c1ccc(CCCc2ccncc2)cc1,outcome,[5],inactive
same,outcome,[15],inactive
COc1ccc(C(Cl)=C(c2ccc(OC)cc2)c2ccc(OC)cc2)cc1,outcome,[5],inactive
same,outcome,[15],inactive
CCCCC(CC)COC(=O)c1ccccc1O (stereo not given),outcome,[5],inactive
same,outcome,[15],inactive
Nc1ccc(-c2ccc(F)cc2)cc1,outcome,[5],inactive
same,outcome,[15],inactive
CCOC(=O)CC(C(C)=O)C(C)=O,outcome,[5],inactive
same,outcome,[15],inactive
O=C1c2cccc(O)c2C(=O)c2c(O)cc(CO)cc21,outcome,[5],inactive
same,outcome,[15],inactive
C=C(C)C(=O)OCC(C)C,outcome,[5],inactive
same,outcome,[15],inactive
CCCCCCCCCCC=CC#N,outcome,[5],inactive
same,outcome,[15],inactive
O=[N+]([O-])C1(Br)COCOC1,outcome,[5],inactive
same,outcome,[15],inactive
O=C(O)c1ccccc1Nc1cccc(C(F)(F)F)c1,outcome,[5],inactive
same,outcome,[15],inactive
O=C1CCCCCCCCCCCCCCCO1,outcome,[5],inactive
same,outcome,[15],inactive
CC(=O)[C@@]1(O)CC[C@H]2[C@@H]3C[C@H](C)C4=CC(=O)C=C[C@]4(C)[C@@]3(F)[C@@H](O)C[C@@]21C,outcome,[5],inactive
same,outcome,[15],inactive
Nc1nc2ccccc2[nH]1,outcome,[5],inactive
same,outcome,[15],inactive
O=c1[nH]nc(-c2ccc([N+](=O)[O-])o2)o1,outcome,[5],inactive
same,outcome,[15],inactive
COCCOCCOCCOCCOC,outcome,[5],inactive
same,outcome,[15],inactive
CCCNC(=O)NS(=O)(=O)c1ccc(Cl)cc1,outcome,[5],inactive
same,outcome,[15],inactive
CC(=O)Oc1ccc(C(C)=O)cc1,outcome,[5],inactive
same,outcome,[15],inactive
Nc1ccc(N)c(Cl)c1,outcome,[5],inactive
same,outcome,[15],inactive
Cc1cccc(N(C)C(=S)Oc2ccc3ccccc3c2)c1,outcome,[5],inactive
same,outcome,[15],inactive
CC(=O)Nc1nnc(S(N)(=O)=O)s1,outcome,[5],inactive
same,outcome,[15],inactive
Nc1ncn([C@@H]2O[C@H](CO)[C@@H](O)[C@H]2O)c(=O)n1,outcome,[5],inactive
same,outcome,[15],inactive
O=Cc1ccc(CO)o1,outcome,[5],inactive
same,outcome,[15],inactive
[Cl][In]([Cl])[Cl],outcome,[5],inactive
same,outcome,[15],inactive
CCOC(=O)NNc1nncc2ccccc12,outcome,[5],inactive
same,outcome,[15],inactive
O=c1[nH]c(=O)c2[nH]c(=O)[nH]c2[nH]1,outcome,[5],inactive
same,outcome,[15],inactive
CCCCCC/C=C\CCCCCCCC(=O)O,outcome,[5],inactive
same,outcome,[15],inactive
COC(=O)C1=C(C)NC(C)=C(C(=O)OCC(C)C)C1c1ccccc1[N+](=O)[O-] (stereo not given),outcome,[5],inactive
same,outcome,[15],inactive
CC1(C)O[C@@H]2C[C@H]3[C@@H]4C[C@H](F)C5=CC(=O)CC[C@]5(C)[C@H]4[C@@H](O)C[C@]3(C)[C@]2(C(=O)CO)O1,outcome,[5],inactive
same,outcome,[15],inactive
CC(=O)NS(=O)(=O)c1ccc(N)cc1,outcome,[5],inactive
same,outcome,[15],inactive
CC=CC(=O)N(CC)c1ccccc1C,outcome,[5],inactive
same,outcome,[15],inactive
FC(F)(F)C(=NOCC1OCCO1)c1ccc(Cl)cc1,outcome,[5],inactive
same,outcome,[15],inactive
